# Records with an inconclusive call do not appear. Where a call stands in place of a potency, no number is given. Activity calls are given as the source filed them. Unless noted, calls follow the shape of the dose curve; as a rule, active = well fitted curve in the direction sought with a large enough effect; inconclusive = small, poorly fitted or top-dose-only effect, or another doubt; inactive = no such curve, though single readings can be large; an effect the other way counts as inactive or inconclusive.
# What was measured:
# [1] = biological target: Aldehyde dehydrogenase, mitochondrial (Homo sapiens) (UniProt P05091); experiment: qHTS for Inhibitors of the Aldehyde Dehydrogenase Family (ALDH2) Confirmatory screens (AID 2061303; active = well fitted inhibition curve with a large enough effect; title and protocol of this record describe different tests; also: nearly all actives have a fitted effect of over 45% in size; also: potency is read from the fitted curve at half-maximal effect); conditions: ALDH inhibition qHTS; series mostly up to 45.4 µM
# [2] = qHTS for Inhibitors of the Aldehyde Dehydrogenase Family (ALDH1A2, ALDH1A3, ALDH2, ALDH3A1) (AID 2061307); conditions: ALDH inhibition qHTS; series mostly up to 50.3 µM; also: nearly all actives have a fitted effect of over 50% in size
# [3] = biological target: Retinal dehydrogenase 2 (Homo sapiens) (UniProt O94788); experiment: qHTS for Inhibitors of the Aldehyde Dehydrogenase Family (ALDH1A2) Confirmation screens (AID 2061314); conditions: ALDH1A2 enzyme inhibition qHTS confirmation; series mostly up to 45.9 µM; also: nearly all actives have a fitted effect of over 65% in size; also: potency is read from the fitted curve at half-maximal effect
# [4] = biological target: Retinaldehyde dehydrogenase 3 (Homo sapiens) (UniProt P47895); experiment: qHTS for Inhibitors of the Aldehyde Dehydrogenase Family (ALDH1A3) Primary screen (AID 2061315); conditions: ALDH inhibition qHTS; series mostly up to 56 µM
# [5] = biological target: Aldehyde dehydrogenase 1A1 (Homo sapiens) (UniProt P00352); experiment: qHTS for Inhibitors of the Aldehyde Dehydrogenase Family (ALDH1A1) Confirmatory screens (AID 2061316); conditions: ALDH inhibition qHTS; series mostly up to 47.3 µM; also: nearly all actives have a fitted effect of over 65% in size; also: potency is read from the fitted curve at half-maximal effect
# [6] = biological target: Aldehyde dehydrogenase, mitochondrial (Homo sapiens) (UniProt P05091); experiment: qHTS for Inhibitors of the Aldehyde Dehydrogenase Family (ALDH2) Primary screen (AID 2061308); conditions: ALDH2 enzyme inhibition qHTS, 1536-well; series mostly up to 56 µM; also: nearly all actives have a fitted effect of over 55% in size; also: potency is read from the fitted curve at half-maximal effect
# [7] = biological target: Retinaldehyde dehydrogenase 3 (Homo sapiens) (UniProt P47895); experiment: qHTS for Inhibitors of the Aldehyde Dehydrogenase Family (ALDH1A3) Confirmatory screens (AID 2061311); conditions: ALDH inhibition qHTS; series mostly up to 46 µM; also: nearly all actives have a fitted effect of over 60% in size; also: potency is read from the fitted curve at half-maximal effect
SMILES,Potency [1],Potency [2],Potency [3],Potency [4],Potency [5],Potency [6],Potency [7]
O=C(Nc1ccc(Cl)c(Cl)c1)Nc1cccc(-c2ccncc2)n1,inactive,inactive,inactive,inactive,inactive,,
O=C(OCC#CCSc1nnc(-c2ccco2)o1)c1ccc(F)cc1,15.9 µM (active),inactive,,inactive,8.96 µM (active),,
COc1cc(N2C(=O)c3ccccc3C2=O)c2ncccc2c1,inactive,inactive,,,inactive,,
CCOc1ccc(-c2cc(C(=O)NCCc3ccc(C)cc3)c3ccccc3n2)cc1,inactive,inactive,inactive,,inactive,,
CC(=O)N1CCN(c2ccc(NCc3ccc(C)cc3)cc2)CC1,inactive,,11.3 µM (active),,,inactive,22.5 µM (active)
N#Cc1cccc(NC(=S)N[C@H]2CO[C@H]3[C@@H]2OC[C@@H]3n2nnnc2Oc2cccc(N3CCOCC3)c2)c1,inactive,6.31 µM (active),inactive,,10.2 µM (active),,
CC(=O)c1ccc(N2CCN(C(=O)Nc3ccc(C(C)C)cc3)CC2)cc1,inactive,inactive,,,3.24 µM (active),,
CS(=O)(=O)c1ccc(C(=O)OCC(=O)N2Cc3ccccc3C2)cc1[N+](=O)[O-],inactive,,7.98 µM (active),inactive,,inactive,28.2 µM (active)
O=C(Nc1cncc(NC(=O)c2cccs2)c1)c1cccs1,inactive,,inactive,inactive,inactive,inactive,28.3 µM (active)
N#CN1CCC(NS(=O)(=O)c2ccc(F)cc2)CC1,inactive,,inactive,inactive,inactive,inactive,inactive
O=S(=O)(Nc1cc(O)cc2cccnc12)c1ccc(Cl)s1,8.96 µM (active),,2.01 µM (active),,4 µM (active),0.631 µM (active),0.504 µM (active)

# Reference: PubChem BioAssay (NCATS)
